Experimental findings from the supplement of paper PMC10338343 are described below.

± gives the standard deviation.

This experiment has as its system EfPiwi piRISC loaded with piRNA #1 (26 nt). The experiment in a line: pre-steady-state target cleavage rate (min^-1); auxiliary factor: 500 nM Ephydatia muelleri Gtsf1; guide: piRNA #1 5'p-UGAGGUAGUAGGUUGUAUAGUAUCCA; MIWI and MILI are mouse PIWI proteins and EfPiwi is from a freshwater sponge; tags in brackets are library labels; higher = faster piRNA-guided slicing of the target. The essentials:
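In Cleave-'n-Seq, a transcribed, DNA-blocked target RNA library (0.1 nM) was combined with 1 nM active affinity-purified piRISC bearing one synthetic guide, with or without 500 nM GTSF1 partner protein. Reactions ran in HEPES–potassium acetate buffer at 33 °C for 0–8 or 0–960 min. Uncleaved targets were sequenced and normalised to depth and to weakly complementary targets, three trials were pooled, and k3 was capped at 0.0001 min^-1. The pre-steady-state cleavage rate was obtained by fitting a burst-and-steady-state model.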
As to GGAGUGGAAACUAUACAUCCUACUACCUCA, the “pre-steady-state target cleavage rate” value came to 0.0101 ± 0.0045.

GGAGUGGAUACUAUACAACCAUACUACCUCA: the “pre-steady-state target cleavage rate” value was found to be 0.00742 ± 0.0033.

Consider “GGAGUGGAUACUAUACAACCUACUACCUCU [g2:g26:cont:t1U]”, for which the “pre-steady-state target cleavage rate” value is 1.05 ± 0.27.

For GGAGUGGAUACUUAUACAACCUACUACCUCA, the “pre-steady-state target cleavage rate” value turned out to be 0.093 ± 0.034.

Regarding GGAGACGAUACUAUACAAACCUACUACCUCA, the “pre-steady-state target cleavage rate” value amounted to 0.00846 ± 0.0032.

For the sequence GGAGACCUAACUAUACAACCUACUAUCUCA, the “pre-steady-state target cleavage rate” value was determined as 0.0057 ± 0.003.

As for GGAGACGAUACUAUACAACCUACUACGUGA, the “pre-steady-state target cleavage rate” value is 0.00515 ± 0.0026.

As to GGAGACCUUACUAUACAACCUACUACCUGA, the “pre-steady-state target cleavage rate” value is 0.00415 ± 0.0019.

As to GGAGAGUAUACUAUACAACCUACUACCUCA, the “pre-steady-state target cleavage rate” value was determined as 0.0182 ± 0.0087.

For GGAGUGGAAACUAUACAACCUAGUACCUCA, the “pre-steady-state target cleavage rate” value was 0.00276 ± 0.0018.

As to GGAGUGGAUACUAAACAACGUACUACCUCA, the “pre-steady-state target cleavage rate” value came out at 0.00304 ± 0.0013.

Take GGAGUGGAUACUAUACAACCUACUACCAGA: the “pre-steady-state target cleavage rate” value amounted to 0.00419 ± 0.0019.

GGAGACCAUACAUAUACAACCUACUACCUCA: the “pre-steady-state target cleavage rate” value stood at 0.0645 ± 0.025.

For “GGAGAGGAUACUAUACAACCUACUACCUCU [g2:g25:cont:t1U]”, the “pre-steady-state target cleavage rate” value was 1.56 ± 0.47.

For GGAGUGGAAAGUAUACAACCUACUACCUCA, the “pre-steady-state target cleavage rate” value was determined as 0.00841 ± 0.0043.

Regarding GGAGAGGAUACUAUACAACCUACUACGAGA, the “pre-steady-state target cleavage rate” value stood at 0.00374 ± 0.0018.
